Shown are actives, neighbours in structure and some others; about 11% of the full set was active somewhere.
NPSR antagonist: antagonists of human neuropeptide S receptor cAMP signaling; Q6W5P4; CHO-NPSR cells, cAMP TR-FRET, antagonist mode; Potency, µM (top dose mostly 38.3 µM), actives largely listed as inhibitors; 1% of 220,000 active; AID 1461; active means well fitted curve in the direction sought with a large enough effect; inconclusive means small, poorly fitted or top-dose-only effect, or another doubt; inactive means no such curve, though single readings can be large; an effect the other way counts as inactive or inconclusive; further: nearly all actives have a fitted effect of over 50% in size
IMPase Li inh: cell-permeable IMPase inhibitors with lithium potentiation; AID 1457; 0.35% of 210,000 active; CHO-M1 cells, IP1 TR-FRET (IP-One), carbachol + lithium; Potency, µM (series often up to 59.4 µM), most hits filed as inhibitors; active means well fitted curve in the direction sought with a large enough effect; inconclusive means small, poorly fitted or top-dose-only effect, or another doubt; inactive means no such curve, though single readings can be large; an effect the other way counts as inactive or inconclusive;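 further: IP1 builds up when IMPase is blocked and the TR-FRET signal falls; nearly all actives have a fitted effect of over 50% in size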
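Concentration–response in CHO-M1 cells, lithium-potentiated; 30 min at 37C. IP1 detected by competitive TR-FRET after 10 min lysis at RT. Hill-fitted AC50.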
ALDH1A1 block: inhibitors of human aldehyde dehydrogenase 1A1 | P00352 | Purified ALDH1A1, NADH fluorescence, propionaldehyde substrate | Potency, µM (doses to about 75.3 µM), most hits filed as inhibitors | 7.3% of 220,000 active | AID 1030
HPGD inh: inhibitors of human 15-hydroxyprostaglandin dehydrogenase (HPGD). AID 894. Potency, µM, most hits filed as inhibitors. 4.3% of 150,000 active. purified HPGD, NADH fluorescence kinetic, PGE2 substrate. P15428
Target sequence (P15428 whole entry, looked up): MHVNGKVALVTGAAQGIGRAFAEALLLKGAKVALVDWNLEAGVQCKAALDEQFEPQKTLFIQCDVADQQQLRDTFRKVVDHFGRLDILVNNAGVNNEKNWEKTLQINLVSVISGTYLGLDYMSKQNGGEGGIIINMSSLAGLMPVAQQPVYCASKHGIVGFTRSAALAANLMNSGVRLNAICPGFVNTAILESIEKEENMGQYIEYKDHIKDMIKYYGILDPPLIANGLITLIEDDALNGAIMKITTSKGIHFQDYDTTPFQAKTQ
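20 nM HPGD preincubated 15 min at room temperature with compound in 50 mM Tris-HCl pH 8, 0.01% Tween 20. Started with 1 mM NAD+ and 30 uM prostaglandin E2; NADH fluorescence (360/450 nm) read 5 times over 30-s intervals, last minus first.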
IMPase inh: IMPase inhibition in cells | AID 901 | 120,000 tested, under 10 active | CHO-M1 cells, IP1 accumulation, HTRF TR-FRET ratio | P97697 | inhibition (IP1 accumulation), % at 46.1 µM; active means well fitted curve in the direction sought with a large enough effect in the signal ratio, not every such curve was filed as active; inconclusive means small, poorly fitted or top-dose-only effect, or a change in a side signal; inactive means no such curve, though single readings can be large or run the other way; the % refers to the signal ratio;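 further: cells stimulated with carbachol in lithium chloride buffer; higher means more IMPase inhibition seen as more IP1 and lower FRET ratio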
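CHO-M1 cells (CHO stably expressing M1 receptor), compound up to 46 uM final, stimulated with carbachol (50 uM as added) in buffer with 50mM LiCl, pH 7.4, 30 min at 37C. Cytosolic IP1 read by TR-FRET; AC50 from Hill fits.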
PNC assembly inh: perinucleolar compartment assembly inhibition | PC3M PTB-GFP, PNC prevalence imaging, 16 h; hits give low values | activity change (PNC), negative = inhibition, % at 10 µM | 3.1% of 140,000 active;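 active means readout at or below -70, meaning at least 70% loss of cells showing the perinucleolar compartment, a nuclear body marking cancer cells; inconclusive means readout between -30 and a set limit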
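Read-out is percentage of cells bearing a perinucleolar compartment, from automated 20x imaging of fixed, Hoechst-stained PC3M PTB-GFP cells. Cells were seeded 4 h, then exposed 16 h to compound (23 nl of library stock) in duplicate plates.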
Of the large screens only hits and unclear results are named; the others gave an inactive call. Unless noted, the call rests on the fitted dose curve; in most records, active means well fitted inhibition curve with a large enough effect (not every such curve was filed as active); inconclusive means small, poorly fitted or top-dose-only effect, or another doubt; inactive means no such curve, though single readings can be large or run the other way.

CC1CN(C(=O)COC(=O)c2cc([N+](=O)[O-])ccc2Cl)CC(C)O1 (configuration not stated)	none (no result: HPGD inh, IMPase inh, PNC assembly inh)
COc1ccc(N(C)S(=O)(=O)c2cccc(C(=O)NC3CCC(C)CC3)c2)cc1 (configuration not stated)	ALDH1A1 block inconclusive (no result: HPGD inh, IMPase inh, PNC assembly inh)
CCC(/C=C1\Sc2ccc(OC)cc2N1CC)=C\c1sc2ccc(OC)cc2[n+]1CCCS(=O)(=O)[O-]	ALDH1A1 block 1.3µM (no result: HPGD inh, IMPase inh, PNC assembly inh)
Cc1c(C(=N)C(C#N)C#N)c(=N)oc2c1ccc1ccccc12	ALDH1A1 block inconclusive (no result: IMPase Li inh, HPGD inh, IMPase inh, PNC assembly inh)
CCOc1ccccc1NC(=O)Cn1c(=O)oc2ccccc21	none (no result: HPGD inh, IMPase inh, PNC assembly inh)
COc1cccc(S(=O)(=O)Nc2ccc(C(=O)N3CCN(C(=O)c4ccco4)CC3)cc2)c1	ALDH1A1 block 17.8µM
COc1cc(CC(NC(C)=O)C(=O)NC2CCN(c3c(Cc4ccccc4)c(C)nc4ncnn34)CC2)cc(OC)c1 (configuration not stated)	none (no result: IMPase inh)
CN(C)c1ccc(C(=S)NC2CCCCC2)cc1	ALDH1A1 block 3.5µM (no result: HPGD inh, IMPase inh, PNC assembly inh)
Cc1ccccc1CSCCNC(=S)Nc1ccccc1	none (no result: HPGD inh, IMPase inh, PNC assembly inh)
CCn1cc(C(=O)O)c(=O)c2cc(F)c(N3CCN(C(=S)NC(=O)c4cccc(F)c4)CC3)cc21	none (no result: IMPase Li inh, ALDH1A1 block, HPGD inh, IMPase inh, PNC assembly inh)
O=C(NC1=NCCS1)c1ccc(Cl)c(S(=O)(=O)N2CCCCCC2)c1	none (no result: HPGD inh, IMPase inh, PNC assembly inh)
COC(=O)c1ccc(N2CCOCC2)c(NC(=O)Nc2cccc(OC)c2)c1	ALDH1A1 block 25.1µM, HPGD inh inconclusive, PNC assembly inh inconclusive
CC1(C)CC(=O)C(C=NCCN2CCOCC2)=C(O)C1	ALDH1A1 block inconclusive, PNC assembly inh -96
COC(=O)c1c(-c2ccc(F)cc2)csc1NC(=O)C1CCCO1 (configuration not stated)	NPSR antagonist inconclusive, ALDH1A1 block 20µM (no result: HPGD inh, IMPase inh, PNC assembly inh)

Assay outcomes (PubChem)
